PubChem BioAssay (NCATS)
Values joined by “and” are separate entries in the source; they are usually repeats but may differ in a detail not shown here. Equal values may be shown once. Results filed as inconclusive are left out. Some structures have more than one record in an assay (separate samples or runs), and their calls can disagree. Unmarked numbers belong to inactive results. Active and inactive are the calls of the source. Calls follow the shape of the dose curve; as a rule, active = well fitted inhibition curve with a large enough effect; inconclusive = small, poorly fitted or top-dose-only effect; inactive = flat fitted curve, though single readings scatter.

What follows are compounds tested on HEK293 (assay: Cytotoxic Profiling of Annotated Libraries Using Quantitative High-Throughput Screening (AID 1296008; also: nearly all actives have a fitted effect of over 60% in size)). Conditions: Five cell lines viability, CellTiter-Glo ATP luminescence, 48-72 h; max response: stronger effect = lower value.
Source text: Cell-based phenotypic screening is a commonly used approach to discover biological pathways, novel drug targets, chemical probes and high-quality hit-to-lead molecules. Many hits identified from high-throughput screening campaign are ruled out through a series of follow-up potency, selectivity/specificity, and cytotoxicity assays. Prioritization of molecules with little or no cytotoxicity for a more in-depth downstream evaluation influence the future direction of projects, so cytotoxicity profiling of the screening libraries at early stage is essential for increasing the likelihood of candidate success. […] For the annotated library, we also examined the primary targets and mechanistic pathways regularly associated with cell death. To our knowledge, this is the first study to use high-throughput screening to profile large libraries for cytotoxicity assessment in both normal and cancer cell lines. In summary, the results generated here constitutes a valuable resource for the scientific community and provides insight on identifying cytotoxic compounds with particular mechanisms of action, and prioritizing compounds with suitable cytotoxicity profile for further evaluation.
A pintool (Kalypsys) was used to transfer 23 nL of compound solution to the 1536-well assay plates. After 48 or 72 hr incubation at 37 degree Celsius, 5% CO2 and 95% humidity, 2.5 uL of CellTiter-Glo (Promega) was dispensed into each well using a dispenser (Aspect Automation, St. Paul, MN) with solenoid valves (Lee Valves, Westbrook CT). Plates were left at room temperature for 10 min before imaging the ATP-coupled luminescence using a ViewLux microplate imager (PerkinElmer, Waltham, MA).
% is scaled to controls: 0 for no effect and ±100 for the full control effect; potency is read from the fitted curve at half-maximal effect.

Structure (SMILES)	outcome	max response	Potency
N#Cc1c(N(CC(=O)O)CC(=O)O)sc(C(=O)O)c1CC(=O)O	inactive	–	–
O=S(=O)(O)c1ccc2cc(N=Nc3cc(S(=O)(=O)O)c4cccnc4c3O)ccc2c1	–	-8.8% and -0.547%	–
NC(=O)c1ccc(N(C(N)=O)c2c(F)cccc2F)nc1-c1ccc(F)cc1F	–	-4.84% and -3.96%	–
C[C@@H](O[C@H]1OCCN(Cc2n[nH]c(=O)[nH]2)[C@@H]1c1ccc(F)cc1)c1cc(C(F)(F)F)cc(C(F)(F)F)c1	–	–	20.9 µM (active)
N#Cc1ccc(Oc2ccc3c(c2)COB3O)cc1	–	-0.565%	–
COc1ccc2cc1Oc1ccc(cc1)C[C@H]1c3cc(c(OC)cc3CCN1C)Oc1c(OC)c(OC)cc3c1[C@H](C2)N(C)CC3	–	–	11.8 µM (active)
C[C@@H](O)[C@H]1C(=O)N2C(C(=O)OCOC(=O)C(C)(C)C)=C(SC3CN(C4=NCCS4)C3)[C@H](C)[C@H]12	inactive	–	–
CCC(c1ccc(O)cc1)C(CC)c1ccc(O)cc1 (stereo not given)	–	-1.04%	–
CS(=O)(=O)c1ccc(C2=C(c3ccccc3)C(=O)OC2)cc1	inactive	–	–
CN1CCN(c2cccc(Nc3nc4c(-c5ccc(S(C)(=O)=O)cc5)cccn4n3)c2)CC1	–	–	9.2 µM (active)
CC[C@H](NC(=O)[C@H](C)NC)C(=O)N1C[C@@H](O)C[C@H]1Cc1c(-c2[nH]c3cc(F)ccc3c2C[C@H]2C[C@H](O)CN2C(=O)[C@H](CC)NC(=O)[C@H](C)NC)[nH]c2cc(F)ccc12	–	1%	–
CNC(=O)c1cc(Oc2ccc(NC(=O)Nc3ccc(Cl)c(C(F)(F)F)c3)c(F)c2)ccn1	–	–	7.43 µM (active)
CN1c2ccccc2C(=O)N2CCc3c([nH]c4ccccc34)C21 (stereo not given)	–	-2.28%	1.64 µM (active)
CC(=O)Nc1cccc(-n2c(=O)n(C3CC3)c(=O)c3c(Nc4ccc(I)cc4F)n(C)c(=O)c(C)c32)c1	–	–	11.8 µM (active)
COc1ccc(-c2nc3ccc(C4=NNC(=O)CC4C)cc3[nH]2)cc1 (stereo not given)	–	–	18.8 µM (active) and 23.1 µM (active)
N#CC(c1ccc(Cl)cc1)c1c(Cl)cc(-n2ncc(=O)[nH]c2=O)cc1Cl (stereo not given)	–	-4.97%	–
COc1nccc(-c2c(-c3ccc(F)cc3)ncn2C2CCC(O)CC2)n1 (stereo not given)	inactive	-17.3%	–
OC[C@H]1O[C@@H](O[C@H]2[C@@H](O)[C@@](O)(CO)O[C@@H]2CO)[C@H](O)[C@@H](O)[C@@H]1O	–	-3.28%	–
CCN(CC)CCCCNc1nc2cc(Cl)c(Cl)cc2nc1-c1ccc(-c2cccs2)s1	–	–	29.6 µM (active)

Structure (SMILES)	outcome	max response	Potency
CCNC(=O)[C@H]1O[C@@H](n2cnc3c(N)nc(NCCc4ccc(CCC(=O)O)cc4)nc32)[C@H](O)[C@H]1O	inactive	–	–
CC[C@H](C=C[C@@H](C)[C@H]1CC[C@H]2[C@@H]3CC=C4C[C@@H](O)CC[C@]4(C)[C@@H]3CC[C@]12C)C(C)C	–	3.5%	–
O=C(O)CCC=CCC[C@@H]1[C@H](N2CCCCC2)[C@@H](O)C[C@@H]1OCc1ccc(-c2ccccc2)cc1	–	-1.41%	–
CNc1nc(Nc2ccc(C(=O)N3CCOCC3)cc2OC)ncc1Cl	–	3.56% and -22.4%	–
O=C(Nc1cccc2c(=O)cc(-c3nn[nH]n3)oc12)c1ccc(OCCCCc2ccccc2)cc1	–	–	18.7 µM (active)
Nc1ncnc2c1c(-c1cccc(OCc3ccccc3)c1)cn2C1CC(CN2CCC2)C1 (stereo not given)	–	–	26.4 µM (active) and 8.2 µM (active)
COc1cccc(OC)c1-c1cc(C(=O)NC2(C(=O)O)C3CC4CC(C3)CC2C4)nn1-c1ccnc2cc(Cl)ccc12 (stereo not given)	–	-21.7%	–
CN(C)CCN(Cc1ccc(Cl)cc1)c1ccccn1	–	-16.3%	–
CO[C@H]1C=CO[C@@]2(C)Oc3c(C)c(O)c4c(O)c(c(C=NN5CCN(C)CC5)c(O)c4c3C2=O)NC(=O)C(C)=CC=C[C@H](C)[C@H](O)[C@@H](C)[C@@H](O)[C@@H](C)[C@H](OC(C)=O)[C@H]1C	–	3.97%	–
CCNC(=O)Nc1ccc(Oc2ncnc(N)c2C=NOC)cc1Cl	–	-3.24%	–
O=C(NC[C@H](O)CO)c1ccncc1Nc1ccc(I)cc1F	–	-10.7%	–
CCC=CC[C@H]1C(=O)CC[C@@H]1CC(=O)OC	–	3.57%	–
COc1ccc(CCN(C)CCCOc2ccc(S(=O)(=O)c3[nH]c4ccccc4c3C(C)C)cc2)cc1OC	–	-1.95%	–
O=c1cc(-c2ccc(O)c(O)c2)oc2cc(O)cc(O)c12	inactive	–	–
COc1ccc2ccc(=O)oc2c1CC=C(C)C	–	-5%	–
O=C(Nc1cccc(Cl)c1)Nc1ncc(CCNc2ncnc3ccsc23)s1	–	–	16.6 µM (active)
O=C1CCCC(=O)C1C(=O)c1ccc(C(F)(F)F)cc1[N+](=O)[O-]	–	0.204%	–
CC(=O)NCCC(=O)N[C@@H](CCC(N)=O)C(=O)N[C@@H](CO)C(=O)N[C@@H](CCC(N)=O)C(=O)N[C@@H](CCC(N)=O)C(=O)N[C@H](C(=O)N[C@@H](Cc1ccccc1)C(=O)N[C@]1(C)CCCCCCC=CCCC[C@@](C)(C(=O)N[C@@H](CCC(N)=O)C(=O)N[C@@H](CC(N)=O)C(N)=O)NC(=O)[C@H](CC(C)C)NC(=O)[C@H](CC(C)C)NC(=O)[C@@H](CCCNC(=N)N)NC(=O)[C@H](Cc2c[nH]c3ccccc23)NC(=O)[C@H](CC(C)C)NC(=O)[C@H](CC(N)=O)NC1=O)[C@H](C)O	–	-2.69%	–
CCn1c(-c2nonc2N)nc2cncc(CNC3CCNCC3)c21	–	–	10.5 µM (active) and 2.31 µM (active)
